Common to all, as to assay: DAPPL (digital affinity profiling via proximity ligation, sequencing); 10 mM Tris-HCl pH 7.5, 50 mM NaCl, 1 mM DTT, 4% glycerol, room temperature, 30 min; GST-TFs on glutathione beads, 16-mer random dsDNA library, 0.1% formaldehyde crosslink after washing; high values mean tight binding
For one assay, the target named is T1, FEV (Homo sapiens, UniProt Q99581 1-238).
T1 sequence: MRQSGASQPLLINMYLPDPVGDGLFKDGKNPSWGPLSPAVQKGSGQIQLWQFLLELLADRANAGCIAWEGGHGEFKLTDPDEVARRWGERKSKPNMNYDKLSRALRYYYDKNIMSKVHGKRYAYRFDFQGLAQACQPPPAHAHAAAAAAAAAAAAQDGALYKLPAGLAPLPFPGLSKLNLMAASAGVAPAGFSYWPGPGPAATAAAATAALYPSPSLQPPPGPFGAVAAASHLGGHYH
The conditions noted are these: protein: recombinant; tags: N-terminal GST; dsDNA, one strand shown. The method in brief: (§1)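 A tag-only sample was pooled with DNA-barcoded human transcription factors that had been expressed in yeast as GST fusions and captured on glutathione beads. The pools were incubated for 30 min at room temperature with 200 nmole of a random double-stranded 16-mer DNA library in Tris/NaCl/DTT/glycerol buffer, then washed, crosslinked with 0.1% formaldehyde, proximity-ligated (BsaI/T4 ligase, 1 h, 37 °C), PCR-amplified and sequenced on an Illumina NextSeq500. Binding signal is each hexamer's read frequency for a factor divided by its frequency for the tag-only sample.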

The target of a further assay is ETV5 (Homo sapiens, UniProt P41161 1-510). The conditions noted are these: protein: recombinant; tags: N-terminal GST; dsDNA, one strand shown. The method in brief:
as §1

The target in another assay is HSF1 (Homo sapiens, UniProt Q00613 1-529). The conditions noted are these: protein: recombinant; tags: N-terminal GST; chain copies: 3; dsDNA, one strand shown. The method, boiled down:
as §1

The next assay concerns the target T2, SPIC (Homo sapiens, UniProt Q8N5J4 1-248).
T2 sequence: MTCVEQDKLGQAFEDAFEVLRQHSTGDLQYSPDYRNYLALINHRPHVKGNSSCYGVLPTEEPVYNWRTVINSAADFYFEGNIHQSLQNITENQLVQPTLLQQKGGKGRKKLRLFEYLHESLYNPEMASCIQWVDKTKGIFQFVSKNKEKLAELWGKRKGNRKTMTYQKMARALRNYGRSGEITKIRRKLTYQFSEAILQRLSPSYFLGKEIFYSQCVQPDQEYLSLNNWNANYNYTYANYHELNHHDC
The conditions noted are these: protein: recombinant; tags: N-terminal GST; dsDNA, one strand shown. The method in brief:
as §1

Another assay concerns the target ELF4 (Homo sapiens, UniProt Q99607 1-663). The settings on record: protein: recombinant; tags: N-terminal GST; dsDNA, one strand shown. The method, boiled down: as §1
A further assay has as its target T3, ELK4 (Homo sapiens, UniProt P28324-2 1-405).
T3 sequence: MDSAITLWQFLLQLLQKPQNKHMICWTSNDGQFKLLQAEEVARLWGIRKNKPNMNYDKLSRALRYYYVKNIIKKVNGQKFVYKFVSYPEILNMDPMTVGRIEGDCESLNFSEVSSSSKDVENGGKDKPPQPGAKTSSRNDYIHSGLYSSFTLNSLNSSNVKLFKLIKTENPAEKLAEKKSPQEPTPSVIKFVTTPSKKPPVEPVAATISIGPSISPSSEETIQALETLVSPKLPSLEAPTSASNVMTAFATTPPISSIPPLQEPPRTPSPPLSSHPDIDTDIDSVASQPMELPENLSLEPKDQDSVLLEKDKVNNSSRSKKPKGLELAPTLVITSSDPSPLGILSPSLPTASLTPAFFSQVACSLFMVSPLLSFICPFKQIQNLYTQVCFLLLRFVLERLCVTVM
The conditions noted are these: protein: recombinant; tags: N-terminal GST; dsDNA, one strand shown. The method, boiled down:
as §1

The target of a further assay is T4, ETV2 (Homo sapiens, UniProt O00321 1-342).
T4 sequence: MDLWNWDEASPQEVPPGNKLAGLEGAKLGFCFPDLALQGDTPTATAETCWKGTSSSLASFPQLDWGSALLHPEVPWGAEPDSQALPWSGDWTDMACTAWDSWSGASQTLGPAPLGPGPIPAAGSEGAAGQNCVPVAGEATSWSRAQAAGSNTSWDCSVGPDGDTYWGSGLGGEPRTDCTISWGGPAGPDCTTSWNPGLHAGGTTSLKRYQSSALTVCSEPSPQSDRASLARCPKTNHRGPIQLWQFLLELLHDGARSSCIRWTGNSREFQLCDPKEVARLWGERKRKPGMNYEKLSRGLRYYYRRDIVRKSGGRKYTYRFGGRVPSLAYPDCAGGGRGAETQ
The settings on record: protein: recombinant; tags: N-terminal GST; dsDNA, one strand shown. The method, boiled down:
as §1

The target in another assay is T5, ELF3 (Homo sapiens, UniProt P78545 1-371).
T5 sequence: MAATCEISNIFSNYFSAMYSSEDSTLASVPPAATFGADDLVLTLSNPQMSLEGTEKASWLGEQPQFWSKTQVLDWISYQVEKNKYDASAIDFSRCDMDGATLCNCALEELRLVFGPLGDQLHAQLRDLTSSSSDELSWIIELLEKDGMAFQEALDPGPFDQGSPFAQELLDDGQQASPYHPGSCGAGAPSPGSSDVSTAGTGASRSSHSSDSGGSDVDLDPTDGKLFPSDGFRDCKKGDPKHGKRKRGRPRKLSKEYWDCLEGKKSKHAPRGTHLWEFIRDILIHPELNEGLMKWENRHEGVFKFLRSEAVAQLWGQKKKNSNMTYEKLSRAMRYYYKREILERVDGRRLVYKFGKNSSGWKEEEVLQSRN
The conditions noted are these: protein: recombinant; tags: N-terminal GST; dsDNA, one strand shown. The method, boiled down: as §1

The target in another assay is CRX (Homo sapiens, UniProt O43186 1-299). The settings on record: protein: recombinant; tags: N-terminal GST; dsDNA, one strand shown. The method, boiled down: as §1
A further assay deals with ETV1 (Homo sapiens, UniProt P50549 1-477). The settings on record: protein: recombinant; tags: N-terminal GST; dsDNA, one strand shown. The method, boiled down: as §1
The target of a further assay is T6, ERF (Homo sapiens, UniProt P50548 1-548).
T6 sequence: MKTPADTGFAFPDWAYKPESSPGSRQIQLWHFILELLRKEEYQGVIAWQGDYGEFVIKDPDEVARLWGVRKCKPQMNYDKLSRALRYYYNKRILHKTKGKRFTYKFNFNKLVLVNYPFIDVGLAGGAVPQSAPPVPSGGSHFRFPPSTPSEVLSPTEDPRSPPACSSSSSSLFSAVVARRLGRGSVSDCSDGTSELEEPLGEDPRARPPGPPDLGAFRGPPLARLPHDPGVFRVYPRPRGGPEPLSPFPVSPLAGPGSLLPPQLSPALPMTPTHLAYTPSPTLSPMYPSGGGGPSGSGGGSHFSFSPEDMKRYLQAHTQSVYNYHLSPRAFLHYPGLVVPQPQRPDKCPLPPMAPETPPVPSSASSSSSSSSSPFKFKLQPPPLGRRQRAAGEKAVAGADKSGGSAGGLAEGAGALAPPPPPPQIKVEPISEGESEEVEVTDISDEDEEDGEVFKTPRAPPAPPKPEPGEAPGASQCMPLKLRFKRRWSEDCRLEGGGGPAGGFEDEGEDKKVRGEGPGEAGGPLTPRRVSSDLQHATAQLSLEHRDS
The conditions noted are these: protein: recombinant; tags: N-terminal GST; dsDNA, one strand shown. The method, boiled down: as §1

The next assay concerns the target T7, ETV3L (Homo sapiens, UniProt Q6ZN32 1-361).
T7 sequence: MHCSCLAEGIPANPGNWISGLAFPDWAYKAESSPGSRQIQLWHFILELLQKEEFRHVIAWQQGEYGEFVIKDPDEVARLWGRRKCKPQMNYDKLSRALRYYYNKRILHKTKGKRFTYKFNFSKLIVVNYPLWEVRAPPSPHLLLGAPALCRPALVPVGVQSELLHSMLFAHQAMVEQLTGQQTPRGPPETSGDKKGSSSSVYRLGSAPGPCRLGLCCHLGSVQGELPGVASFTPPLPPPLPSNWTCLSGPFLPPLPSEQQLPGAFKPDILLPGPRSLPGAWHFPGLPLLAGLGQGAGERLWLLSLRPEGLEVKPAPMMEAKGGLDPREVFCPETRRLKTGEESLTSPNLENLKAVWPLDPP
The conditions noted are these: protein: recombinant; tags: N-terminal GST; dsDNA, one strand shown. The method, boiled down: as §1

The target in the next assay is T8, ETS2 (Homo sapiens, UniProt P15036 1-469).
T8 sequence: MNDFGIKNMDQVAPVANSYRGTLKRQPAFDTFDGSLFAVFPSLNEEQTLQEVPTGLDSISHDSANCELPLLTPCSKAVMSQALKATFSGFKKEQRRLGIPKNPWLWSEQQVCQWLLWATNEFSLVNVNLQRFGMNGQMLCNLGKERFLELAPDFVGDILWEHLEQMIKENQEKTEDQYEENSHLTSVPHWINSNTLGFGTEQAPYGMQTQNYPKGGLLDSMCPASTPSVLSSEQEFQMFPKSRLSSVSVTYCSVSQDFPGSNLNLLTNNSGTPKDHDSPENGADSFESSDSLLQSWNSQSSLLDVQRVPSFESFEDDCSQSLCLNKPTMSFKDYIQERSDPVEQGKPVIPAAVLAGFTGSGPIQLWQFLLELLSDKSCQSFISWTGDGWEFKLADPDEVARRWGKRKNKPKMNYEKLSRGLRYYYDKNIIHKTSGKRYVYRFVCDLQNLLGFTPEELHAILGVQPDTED
The settings on record: protein: recombinant; tags: N-terminal GST; dsDNA, one strand shown. The method in brief:
as §1

In a further assay the target is T9, SPDEF (Homo sapiens, UniProt O95238 1-335).
T9 sequence: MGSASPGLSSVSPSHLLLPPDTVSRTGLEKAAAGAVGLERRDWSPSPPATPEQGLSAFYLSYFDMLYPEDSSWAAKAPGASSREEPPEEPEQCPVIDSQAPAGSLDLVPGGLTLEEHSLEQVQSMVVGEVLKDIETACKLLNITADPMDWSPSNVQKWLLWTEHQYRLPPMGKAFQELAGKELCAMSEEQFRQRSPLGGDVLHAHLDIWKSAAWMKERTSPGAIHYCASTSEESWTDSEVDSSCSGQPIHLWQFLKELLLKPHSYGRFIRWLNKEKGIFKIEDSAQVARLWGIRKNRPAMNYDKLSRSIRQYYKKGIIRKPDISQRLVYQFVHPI
The conditions noted are these: protein: recombinant; tags: N-terminal GST; dsDNA, one strand shown. The method, boiled down:
as §1

The next assay addresses T10, ETV7 (Homo sapiens, UniProt Q9Y603 1-341).
T10 sequence: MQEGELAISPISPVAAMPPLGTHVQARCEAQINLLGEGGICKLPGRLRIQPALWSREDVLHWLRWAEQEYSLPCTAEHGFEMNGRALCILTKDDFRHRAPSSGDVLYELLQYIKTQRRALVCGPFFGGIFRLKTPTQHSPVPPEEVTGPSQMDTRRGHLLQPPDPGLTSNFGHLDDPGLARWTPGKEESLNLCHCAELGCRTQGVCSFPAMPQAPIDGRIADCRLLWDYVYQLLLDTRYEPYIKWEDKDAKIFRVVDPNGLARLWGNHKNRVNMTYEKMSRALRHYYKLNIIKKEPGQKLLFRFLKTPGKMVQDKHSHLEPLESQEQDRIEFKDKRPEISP
The settings on record: protein: recombinant; tags: N-terminal GST; dsDNA, one strand shown. The method in brief: as §1

The target in the next assay is T11, ELF5 (Homo sapiens, UniProt Q9UKW6-2 1-255).
T11 sequence: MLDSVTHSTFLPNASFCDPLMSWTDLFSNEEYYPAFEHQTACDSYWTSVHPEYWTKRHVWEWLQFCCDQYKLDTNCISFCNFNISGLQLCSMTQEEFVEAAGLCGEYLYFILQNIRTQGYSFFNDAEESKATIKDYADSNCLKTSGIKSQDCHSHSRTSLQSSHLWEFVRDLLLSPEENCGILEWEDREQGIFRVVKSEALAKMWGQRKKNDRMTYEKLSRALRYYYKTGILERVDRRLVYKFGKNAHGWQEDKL
The settings on record: protein: recombinant; tags: N-terminal GST; dsDNA, one strand shown. The method, boiled down: as §1

The target in the next assay is T12, ETV3 (Homo sapiens, UniProt P41162-2 1-143).
T12 sequence: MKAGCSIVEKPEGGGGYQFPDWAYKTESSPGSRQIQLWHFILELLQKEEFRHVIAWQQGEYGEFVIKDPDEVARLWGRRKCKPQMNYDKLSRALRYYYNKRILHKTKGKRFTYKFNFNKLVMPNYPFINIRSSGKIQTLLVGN
The settings on record: protein: recombinant; tags: N-terminal GST; dsDNA, one strand shown. The method in brief:
as §1

For the next assay, the target named is ETV6 (Homo sapiens, UniProt P41212 1-452). The conditions noted are these: protein: recombinant; tags: N-terminal GST; dsDNA, one strand shown. The method in brief:
as §1

ETV5, sequence (P41161 whole entry): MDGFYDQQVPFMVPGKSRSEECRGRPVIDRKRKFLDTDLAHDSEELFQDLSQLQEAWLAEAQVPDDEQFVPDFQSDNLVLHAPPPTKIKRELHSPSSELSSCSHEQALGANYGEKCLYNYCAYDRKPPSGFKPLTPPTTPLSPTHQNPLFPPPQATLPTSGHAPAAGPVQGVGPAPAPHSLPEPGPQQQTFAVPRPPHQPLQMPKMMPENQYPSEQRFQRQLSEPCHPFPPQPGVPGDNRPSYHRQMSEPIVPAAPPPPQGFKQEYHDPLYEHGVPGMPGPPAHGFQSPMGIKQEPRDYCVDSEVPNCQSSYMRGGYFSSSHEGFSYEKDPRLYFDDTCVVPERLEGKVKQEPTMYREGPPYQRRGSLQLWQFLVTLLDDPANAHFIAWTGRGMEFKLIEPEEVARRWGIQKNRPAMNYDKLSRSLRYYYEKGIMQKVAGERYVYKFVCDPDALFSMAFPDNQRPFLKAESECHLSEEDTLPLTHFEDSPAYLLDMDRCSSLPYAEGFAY
ETV6, sequence (P41212 whole entry): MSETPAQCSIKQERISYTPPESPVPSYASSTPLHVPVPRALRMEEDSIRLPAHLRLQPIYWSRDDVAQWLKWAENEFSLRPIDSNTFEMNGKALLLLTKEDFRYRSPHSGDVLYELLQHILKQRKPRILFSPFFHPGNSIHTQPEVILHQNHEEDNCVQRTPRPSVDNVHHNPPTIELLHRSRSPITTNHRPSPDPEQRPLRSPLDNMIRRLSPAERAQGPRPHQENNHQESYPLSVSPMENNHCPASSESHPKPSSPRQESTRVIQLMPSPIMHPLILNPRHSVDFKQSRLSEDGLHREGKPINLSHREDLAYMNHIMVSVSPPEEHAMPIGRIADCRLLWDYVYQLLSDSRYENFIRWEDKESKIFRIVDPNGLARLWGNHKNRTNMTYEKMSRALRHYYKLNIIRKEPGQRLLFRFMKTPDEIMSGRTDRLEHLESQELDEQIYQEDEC
HSF1, sequence (Q00613 whole entry): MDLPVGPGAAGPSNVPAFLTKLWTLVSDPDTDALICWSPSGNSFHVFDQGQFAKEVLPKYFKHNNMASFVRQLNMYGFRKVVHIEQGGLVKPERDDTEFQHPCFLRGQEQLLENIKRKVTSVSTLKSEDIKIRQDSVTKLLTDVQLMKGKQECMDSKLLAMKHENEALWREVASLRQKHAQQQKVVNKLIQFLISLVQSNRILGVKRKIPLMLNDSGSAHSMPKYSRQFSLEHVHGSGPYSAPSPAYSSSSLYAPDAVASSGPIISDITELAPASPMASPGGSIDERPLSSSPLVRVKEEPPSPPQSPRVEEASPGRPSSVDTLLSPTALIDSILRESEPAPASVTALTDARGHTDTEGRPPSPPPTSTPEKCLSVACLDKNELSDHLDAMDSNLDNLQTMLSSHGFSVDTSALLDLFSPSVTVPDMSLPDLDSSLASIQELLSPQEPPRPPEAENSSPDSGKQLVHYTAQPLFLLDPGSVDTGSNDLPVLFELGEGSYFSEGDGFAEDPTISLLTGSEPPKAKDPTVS
ELF4, sequence (Q99607 whole entry): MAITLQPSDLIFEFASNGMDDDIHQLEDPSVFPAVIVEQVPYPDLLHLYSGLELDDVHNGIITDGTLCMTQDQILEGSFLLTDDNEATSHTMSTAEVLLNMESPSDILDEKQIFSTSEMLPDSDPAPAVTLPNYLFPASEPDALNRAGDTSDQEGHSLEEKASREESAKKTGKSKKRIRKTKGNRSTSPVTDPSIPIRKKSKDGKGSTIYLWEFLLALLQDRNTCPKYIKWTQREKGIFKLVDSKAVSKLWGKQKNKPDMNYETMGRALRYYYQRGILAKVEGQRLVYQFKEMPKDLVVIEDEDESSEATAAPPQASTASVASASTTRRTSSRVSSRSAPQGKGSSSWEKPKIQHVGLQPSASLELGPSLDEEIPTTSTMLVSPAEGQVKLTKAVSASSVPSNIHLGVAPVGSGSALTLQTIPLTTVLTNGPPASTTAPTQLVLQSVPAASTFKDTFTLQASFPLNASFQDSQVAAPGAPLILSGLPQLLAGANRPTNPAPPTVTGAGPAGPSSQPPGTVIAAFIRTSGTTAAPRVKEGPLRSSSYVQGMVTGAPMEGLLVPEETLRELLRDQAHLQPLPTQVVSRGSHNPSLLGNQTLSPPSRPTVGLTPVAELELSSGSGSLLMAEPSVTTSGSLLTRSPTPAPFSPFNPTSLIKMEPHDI
ETV1, sequence (P50549 whole entry): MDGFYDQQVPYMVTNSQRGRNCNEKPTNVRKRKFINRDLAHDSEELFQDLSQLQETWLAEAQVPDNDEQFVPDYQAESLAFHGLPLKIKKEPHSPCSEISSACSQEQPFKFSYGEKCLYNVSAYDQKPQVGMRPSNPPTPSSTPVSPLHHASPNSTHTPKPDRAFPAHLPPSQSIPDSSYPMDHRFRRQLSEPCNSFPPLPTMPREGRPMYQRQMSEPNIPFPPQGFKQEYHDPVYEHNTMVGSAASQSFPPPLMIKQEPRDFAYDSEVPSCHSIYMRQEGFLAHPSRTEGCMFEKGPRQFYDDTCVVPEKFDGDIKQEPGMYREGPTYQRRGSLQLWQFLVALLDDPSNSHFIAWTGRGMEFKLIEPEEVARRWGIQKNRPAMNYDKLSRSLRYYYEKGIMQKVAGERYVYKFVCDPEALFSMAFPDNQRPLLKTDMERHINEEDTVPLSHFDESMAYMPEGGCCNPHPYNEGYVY
CRX, sequence (O43186 whole entry): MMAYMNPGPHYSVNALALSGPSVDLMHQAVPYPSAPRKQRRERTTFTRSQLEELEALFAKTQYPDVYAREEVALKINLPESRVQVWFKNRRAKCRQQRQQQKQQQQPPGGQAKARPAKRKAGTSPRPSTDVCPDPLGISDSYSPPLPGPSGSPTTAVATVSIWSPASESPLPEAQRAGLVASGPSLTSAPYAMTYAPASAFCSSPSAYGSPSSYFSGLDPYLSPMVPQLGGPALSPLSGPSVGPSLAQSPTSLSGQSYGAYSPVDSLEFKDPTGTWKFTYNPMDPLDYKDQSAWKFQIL

For GAACCT, the binding signal with FEV was 1.03 fold enrichment (6-mer frequency, TF over GST control); with ETV5 it was 1.1 fold enrichment (6-mer frequency, TF over GST control); with HSF1, 1.45 fold enrichment (6-mer frequency, TF over GST control); with SPIC it was 1.09 fold enrichment (6-mer frequency, TF over GST control); in the assay with ELF4, 1.17 fold enrichment (6-mer frequency, TF over GST control); in the assay with ELK4, 1.07 fold enrichment (6-mer frequency, TF over GST control). The binding signal was 1.25 fold enrichment (6-mer frequency, TF over GST control) with ETV2; 1.15 fold enrichment (6-mer frequency, TF over GST control) in the assay with ELF3; 1.06 fold enrichment (6-mer frequency, TF over GST control) with CRX; 1.05 fold enrichment (6-mer frequency, TF over GST control) with ETV1; 1.04 fold enrichment (6-mer frequency, TF over GST control) with ERF; 1.18 fold enrichment (6-mer frequency, TF over GST control) with ETV3L. Further, the binding signal in the assay with ETS2 is 1.14 fold enrichment (6-mer frequency, TF over GST control); in the assay with SPDEF, 1.08 fold enrichment (6-mer frequency, TF over GST control); with ETV7, 1.19 fold enrichment (6-mer frequency, TF over GST control); with ELF5, 1.03 fold enrichment (6-mer frequency, TF over GST control); with ETV3, 1.1 fold enrichment (6-mer frequency, TF over GST control); with ETV6, 1.03 fold enrichment (6-mer frequency, TF over GST control).

These data come from publication PMC7862700, “An all-to-all approach to the identification of sequence-specific readers for epigenetic DNA modifications on cytosine”.
